Assay outcomes from PubChem.
NadD inh: inhibitors of S. aureus NadD, primary screen, biochemical, colorimetric, uHTS; Nicotinate-nucleotide adenylyltransferase NadD (Staphylococcus aureus N315); purified NadD enzyme, colorimetric absorbance read-out; inhibition, % at 20 µM; hit rate 0.78% among 360,000; in the data active = inhibition above about 26%
NPR2 activator: human GC-B receptor activators, primary screen, HEK293 GC-B cells, cGMP TR-FRET, EC30 CNP; Atrial natriuretic peptide receptor 2 (Homo sapiens), P20594; activation, % at 10 µM; 0% at EC30 CNP, 100% saturating CNP; AID 1920062, 2024; hit rate 0.11% among 370,000;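 active = activation at 10 µM reaching about 35% in either raw or pattern-adjusted values, limit read from the data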
Target sequence (P20594 whole entry, looked up): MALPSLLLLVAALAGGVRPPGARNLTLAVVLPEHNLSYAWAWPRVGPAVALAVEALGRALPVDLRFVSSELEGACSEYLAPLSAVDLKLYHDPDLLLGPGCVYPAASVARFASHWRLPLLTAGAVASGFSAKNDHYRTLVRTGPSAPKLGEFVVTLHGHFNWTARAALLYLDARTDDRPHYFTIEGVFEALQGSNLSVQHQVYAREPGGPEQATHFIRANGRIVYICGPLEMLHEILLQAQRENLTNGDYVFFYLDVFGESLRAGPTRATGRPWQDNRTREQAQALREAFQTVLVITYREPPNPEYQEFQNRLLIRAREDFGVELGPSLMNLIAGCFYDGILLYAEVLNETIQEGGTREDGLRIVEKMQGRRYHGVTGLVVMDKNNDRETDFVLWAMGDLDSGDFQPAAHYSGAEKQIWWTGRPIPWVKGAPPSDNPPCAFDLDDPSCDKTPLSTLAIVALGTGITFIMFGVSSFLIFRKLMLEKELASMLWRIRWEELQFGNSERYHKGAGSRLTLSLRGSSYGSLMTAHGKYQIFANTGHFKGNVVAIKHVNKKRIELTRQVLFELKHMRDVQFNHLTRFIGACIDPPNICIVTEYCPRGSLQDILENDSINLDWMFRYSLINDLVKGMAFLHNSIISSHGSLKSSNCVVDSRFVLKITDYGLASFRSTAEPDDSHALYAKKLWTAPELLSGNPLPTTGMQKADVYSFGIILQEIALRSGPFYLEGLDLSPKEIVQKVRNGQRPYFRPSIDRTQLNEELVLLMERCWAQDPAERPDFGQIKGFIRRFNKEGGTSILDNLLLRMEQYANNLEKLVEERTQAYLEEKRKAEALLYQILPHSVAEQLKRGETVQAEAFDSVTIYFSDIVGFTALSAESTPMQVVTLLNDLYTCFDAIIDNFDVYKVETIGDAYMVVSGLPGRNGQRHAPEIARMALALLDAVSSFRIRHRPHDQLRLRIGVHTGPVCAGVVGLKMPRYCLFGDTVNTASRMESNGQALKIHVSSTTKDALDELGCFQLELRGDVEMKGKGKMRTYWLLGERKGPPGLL
Neddylation inh: inhibitors of cullin neddylation, primary screen, biochemical, TR-FRET, uHTS, NAE and Ubc12. hit rate 0.58% among 360,000. NEDD8-conjugating enzyme Ubc12 (Homo sapiens) + NEDD8-activating enzyme E1 regulatory …. AID 651699, 2012. inhibition, % at 25 µM; in the data active = inhibition above about 36%
GC-A act: GC-A stimulated cGMP production enhancers – HEK293 GC-A cells, cGMP TR-FRET, EC30 ANP, primary screen; Atrial natriuretic peptide receptor 1 (Homo sapiens), P16066; 0% at EC30 ANP, 100% saturating ANP; activation, % at 10 µM; hit rate 0.14% among 370,000; in the data active = activation above about 40%
Neddyl inh conf: blockade of NEDD8 conjugation to cullin – biochemical, TR-FRET, single concentration, confirmation. shares compounds with Neddylation inh. TR-FRET cullin neddylation biochemical assay. calls only at 25 µM. hit rate 13% among 1,800; in the data active = inhibition above about 40%;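 note: neddylation substrate is the cullin 1 ring ligase complex with SKP2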
A number is an active result; – = inactive; · = no result given; + = active, no number; ! = not confirmed by another sample. Shown are actives, neighbours in structure and some others; about 1.5% of the full set was active somewhere.

SMILES	NadD inh	NPR2 activator	Neddylation inh	GC-A act	Neddyl inh conf
O=C(CCc1nc(-c2ccccc2F)no1)NCCc1ccc(F)cc1	·	–	·	–	·
Cc1ccc(C(=O)O)cc1-c1ccc(/C=C2/NC(=O)N(c3ccccc3)C2=O)o1	–	–	47	–	·
Nc1ccccc1-n1cccc1	–	–	41	–	–
COc1ccc2oc(C(=O)OCC(=O)NCc3ccc(OC)c(OC)c3)c(C)c2c1	–	–	43	–	–
CCOC(=O)c1cn2nc(Oc3cccc(F)c3)ccc2n1	–	–	41.3	–	–
CCNC(=S)N/N=C/c1cc(C)n(-c2ccc(Cl)cc2)c1C	–	–	–	–	·
CCC(=O)Nc1cccc(-c2cn3ccccc3n2)c1	–	–	41	–	–
COC(=O)c1cccc(OC[C@@H](O)CN2CCC(C(O)(c3ccccc3)c3ccccc3)CC2)c1	·	–	·	–	·
COc1ccc2oc(C(=O)OC(C)C(=O)NCc3ccccc3)c(C)c2c1 (configuration not stated)	–	–	42	–	–
COC(=O)N/N=C/c1cc(C)n(-c2ccccc2)c1C	–	–	–	–	·
COc1cc(/C=C/C(=O)OCC(=O)Nc2cc(S(=O)(=O)N3CCCCC3)ccc2C)ccc1O	–	–	41	–	–
C[C@@H]1CN([C@H](C)CO)C(=O)c2cc(NC(=O)Nc3ccc(C(F)(F)F)cc3)ccc2O[C@H]1CN(C)Cc1ccc(Cl)c(Cl)c1	33	–	–	–	·
CCC[C@H]1[C@@H](NC(=O)NCC)CC[C@@]23CCCN2C(=O)CCC[C@@H]13	·	–	·	–	·
COCc1cc(N2CCN(C(=O)OC(C)(C)C)C[C@H]2C)ccc1Br	·	–	·	–	·
Cc1cc(C)c(C#N)c(N2CCOCC2)n1	–	–	46.5	–	+
CCOc1ccc2[nH]c(=O)c(CN(CCO)C(=O)CC)cc2c1	–	–	40	–	+
COc1ccc(-c2cnc3c(NC=O)cc(-c4ccccc4)cn23)cc1OC	–	–	–	–	·
Nc1c(C(=O)Nc2ccc3c(c2)OCCO3)nnn1Cc1cccc(Cl)c1	–	–	–	–	·
Cc1cccc(NS(=O)(=O)c2cccs2)n1	–	–	40	–	–
COc1ccc(CNC(=O)O[C@H]2CC[C@@]34CCCN3C(=O)CCC[C@H]4[C@H]2C)cc1	·	–	·	–	·
COC[C@@H]1CCCN1c1ccc2c(c1)O[C@@H]1CCN(C1)S2(=O)=O	·	–	·	–	·
COc1cccc(/C=C/C(=O)OCC(=O)Nc2ccc(Cl)c(S(=O)(=O)N(C)C)c2)c1OC	–	–	44	–	–
COc1ccc(CN2CN3Cc4ccc(C)cc4C3CS2(=O)=O)cc1 (configuration not stated)	·	–	·	–	·
CCCC1CCC2(CC1)CCC2OC(=S)NCc1cccc(F)c1 (configuration not stated)	·	–	·	–	·
CC(Oc1ccccc1)C(=O)Nc1cccc(-c2nc3ccccc3[nH]2)c1 (configuration not stated)	–	–	39.1	–	–
SMILES	NadD inh	NPR2 activator	Neddylation inh	GC-A act	Neddyl inh conf
Cc1ccc2c(c1)c1ccc3c(c1n2C)C(=O)C=CC3=O	48.2	–	·	–	·
CCCCCc1cccc2[nH]cc(-c3ccccc3)c12	·	–	·	–	·
COC(=O)c1cn(-c2ccc(-c3noc4c3C(=O)N(CC(=O)N3CCOCC3)CC4)cc2)nn1	·	–	·	–	·
CC(C)c1ccc(S(=O)(=O)/N=C2\C=C(NS(=O)(=O)c3ccccc3)C(=O)c3ccccc32)cc1	41	–	–	–	·
C=CCn1cc(-c2cccc(Cl)c2)cc(C#N)c1=O	–	–	41	–	–
Cc1ccc(C(=O)N/C(=C/c2ccc(-c3ccc(Br)cc3)o2)C(=O)NC2CCS(=O)(=O)C2)cc1 (configuration not stated)	–	–	48	–	–
c1csc(CNc2ncnc3ccc(-c4ccc5c(c4)OCO5)cc23)c1	–	32.5!	·	–	·
O=C1NC(=O)c2cc3ccccc3cc21	–	–	48	–	+
Cc1cc(/C=c2/sc3nc4ccccc4n3c2=O)c(C)n1-c1ccccn1	–	–	–	–	·
COCC(C)NC(=O)c1ccc2nc(-c3ccccc3)c(-c3ccccc3)nc2c1 (configuration not stated)	–	–	41	–	+
CC1CN(c2ccnc3cc(Cl)ccc23)CCN1C(=O)c1ccc(Cl)cc1 (configuration not stated)	·	–	·	–	·
COCCOC(=O)c1cc(C(=O)c2cc(F)ccc2O)coc1=N	–	–	46.6	–	–
CC(=O)c1c(C)[nH]c(C(=O)COc2ccc3ccc(=O)oc3c2)c1C	–	–	47	–	–
COc1ccc(/C=N/NC(=O)c2cccs2)c2ccccc12	–	–	46.0	–	–
O=C(NCCc1ccccc1Cl)[C@@H]1CCCN1C(=O)[C@@H](NC(=O)N1CCOCC1)C1CCCCC1	·	–	·	–	·
COc1cc(/C=N/NC(=O)c2nnn(-c3nonc3N)c2C(C)C)ccc1OCc1ccccc1	–	–	42.6	–	–
CCOc1ccc(-n2c(SCC(=O)Nc3ccc(S(=O)(=O)Nc4nccs4)cc3)nnc2-c2ccc(C(C)(C)C)cc2)cc1	·	–	·	–	·
Cc1ccc2nc(C(C)(C)C)c(Cc3cccc(F)c3)n2c1	–	–	40	–	–
Cc1cc2nc(C)c(=O)n(C)c2cc1C	–	–	47.0	–	–
Cc1cc(O)cc(=O)n1-c1cccc(C(F)(F)F)c1	·	–	·	–	·
N#Cc1nc(-c2ccccc2)oc1N1CCN(C(=O)c2ccco2)CC1	–	–	41.8	–	–
Cc1ccc(C(=O)N/C(=C/c2ccc(-c3cc(C(F)(F)F)ccc3Cl)o2)C(=O)NCc2cccnc2)cc1	–	–	48.0	–	·
COc1cc(NC(=O)c2ccc(Cl)cc2Cl)ccc1-c1cc2ccccc2oc1=O	–	–	–	–	·
CN(C)c1ccc(/C=C/c2c([N+](=O)[O-])c(=O)n(C)c(=O)n2C)cc1	–	–	44	–	–
O=C(c1cccc(Cl)c1)N1CCN(c2ccnc3cc(Cl)ccc23)CC1	·	–	·	–	·
COCCCNC(=O)c1cccn2c(=O)c3cc4ccccc4cc3nc12	–	–	40.1	–	–
COc1ccc2[nH]c(=O)c(CN(Cc3nnnn3Cc3ccccc3)CC3CCCO3)cc2c1 (configuration not stated)	–	–	46.0	–	–
COC(=O)c1ccc(COc2ccccc2/C=N/Nc2cccc(C(=O)O)c2)cc1	–	–	–	–	·
Cc1ccc2c(c1)C1CS(=O)(=O)N(C3CCCC3)C(=O)N1C2 (configuration not stated)	·	–	·	–	·
COc1ccc(CN2CCc3c([nH]c4ccccc34)C2)cc1Br	–	–	41.1	–	–
